We go through 93 compounds from ChEMBL document CHEMBL3988442, “University of Dundee, Small-Polar-MMV Screening Library” (2021).

Structures are written as SMILES. The whole screen tested about 69,000 compounds, of which about 950 (1.4%) showed an effect of 50% or more. The full list was thinned out, with strong results kept by preference.

In this assay the test system is Mycobacterium tuberculosis. In words: Cornell M. t heat shock assay. Further: in the data most compounds retested in dose-response had high values. The class given is functional, organism-based. Set-up: dose or concentration left out as unconfirmed.
With `COC(=O)c1cccc(CN(C)C(C)c2ccccn2)c1` (stereo not drawn), the “Percent Effect” value was -7.966%.
Consider `CCc1nnc(CN(C)Cc2cccc(C(=O)Nc3ccnn3C)c2)o1`, for which the “Percent Effect” value is 2.892%.
As to `CN(Cc1nc2ccccc2n1C)CC1CCCN1c1cccnn1` (stereo not drawn), the “Percent Effect” value is 101.2%.
For `Cc1ccc(CN(CCCn2ccnc2)Cc2[nH]cnc2C)s1.O=C(O)CC(O)(CC(=O)O)C(=O)O` the value was -16.97%; for `O=C(O)CC(O)(CC(=O)O)C(=O)O.O[C@@]1(c2ccccn2)CC[C@H]2CN(Cc3ccccn3)C[C@H]21`, 3.038%; for `Cc1cccc(CN2CCc3nnc(CN4CCCCC4)n3CC2)n1.O=C(O)C(F)(F)F.O=C(O)C(F)(F)F`, -5.727%.
For `COc1ccc(Cl)cc1C(C(=O)O)N(C)Cc1ccon1` (stereo not drawn), the “Percent Effect” value is -13.11%.
With `Cn1cc(-c2nc(CN3CCN(CCO)CC3)cs2)cn1`, the “Percent Effect” value came to 7.212%.
As for `O=C(NCc1ccccn1)[C@@]12CCO[C@@H]1CCN(c1ncccn1)C2`, the “Percent Effect” value was found to be 92.45%.
As for `O=C(NCCNc1ncccn1)Nc1cc(C(F)(F)F)c[nH]c1=O`, the “Percent Effect” value was -2.019%.
Turning to `N#CCCN(CCC#N)C(=O)c1ccc(OCC2CC2)cc1`, the “Percent Effect” value is on record as 94.69%.
For `CC(=O)Nc1cccc(CN2CCCC2C(=O)Nc2nccs2)c1` (stereo not drawn), the “Percent Effect” value is -15.37%.
`COCCN1C(=O)C2(CCN(CC3CC3)CC2)c2ccccc21.O=C(O)C(F)(F)F`: the “Percent Effect” value is 22.29%.
As for `COCc1cccc(S(=O)(=O)Nc2ncc(C)s2)c1`, the “Percent Effect” value is 15.26%.
For `COc1ccccc1N1CCN(C(=O)Cn2nc(C)cc2C)CC1(C)C`, the “Percent Effect” value was 8.115%.
As for `CCCNC(c1cccnc1)c1ccc(F)c(C)c1.Cl.Cl` (stereo not drawn), the “Percent Effect” value was determined as -18.54%.
For `CC(Cn1cccn1)NCc1csc(-c2ccc3c(c2)OCO3)n1` (stereo not drawn) the value was 35.45%.
With `CCn1ccnc1CN1CCN(CCC(=O)NC2CCCCC2)CC1`, the “Percent Effect” value was 24.85%.
For `CCn1ncc2c1CN(C(=O)Cc1cccs1)CC2COC.O=C(O)C(F)(F)F` (stereo not drawn) the value was 1.467%; for `Cc1noc(NC(=O)c2ccc(C#N)cc2)n1`, 69.42%.
Turning to `CC(=O)N1N=C(c2cccs2)OC1C(=O)NCCc1cccc(Cl)c1` (stereo not drawn), the “Percent Effect” value amounted to 62.85%.
In the case of `Cl.Fc1ccc(F)c(CN2CCC(c3cc4ncccc4cn3)CC2)c1`, the “Percent Effect” value was found to be 103.6%.
In the case of `CCN(CC)CCN1CC[C@H]2OCC[C@@]2(C(=O)N2CCOCC2)C1.O=C(O)C(F)(F)F.O=C(O)C(F)(F)F`, the “Percent Effect” value amounted to 6.776%.
Turning to `O=C(O)C(F)(F)F.c1cnc(N2CCC3(CCCN(Cc4ccncc4)C3)CC2)nc1`, the “Percent Effect” value stood at -2.214%.
Under `CC(C)n1cc(N2Cc3nc(N4CCOCC4)ncc3C2=O)cn1` stands -21.77%; under `Clc1ccc(Cc2nc(CNCCn3cccn3)cs2)cc1`, 102.1%.
For the compound `COCCN(C/C=C/c1ccccc1)Cc1ncc[nH]1`, the “Percent Effect” value was determined as 14.48%.
Turning to `c1ccc(Cn2ccnc2CN2CCCC2c2noc(C3CC3)n2)cc1` (stereo not drawn), the “Percent Effect” value was 104.2%.
Consider `FC(F)Oc1ccccc1CN1CCCC(c2nccn2CC2CC2)C1` (stereo not drawn), for which the “Percent Effect” value was found to be 23.85%.
As for `Cc1noc(C)c1CN1CCc2ncnc(-c3ccncc3)c2CC1.O=C(O)C(F)(F)F.O=C(O)C(F)(F)F`, the “Percent Effect” value was 7.897%.
With `NC(=O)C1Cn2ccnc2C2(CCN(C(=O)NC3CCCC3)CC2)O1.O=C(O)C(F)(F)F` (stereo not drawn), the “Percent Effect” value is 2.522%.
For the compound `Cn1cc(C2CCCN2CCc2nc3ccccc3c(=O)[nH]2)cn1` (stereo not drawn), the “Percent Effect” value is given as 2.636%.
Turning to `Cc1nc[nH]c1CN(Cc1ccccc1F)C1CC(C)(C)NC(C)(C)C1.O=C(O)CC(O)(CC(=O)O)C(=O)O`, the “Percent Effect” value is listed as -2.69%.
In the case of `Cc1cc(N2CCCC2c2nnc3n2CCCCC3)nc(C)n1` (stereo not drawn), the “Percent Effect” value stood at 66.84%.
As for `O=C(O)C(F)(F)F.O=C(O)C(F)(F)F.O=C(O)C(F)(F)F.O=C1NC2(CCN(Cc3cccnc3)CC2)CC1c1cccnc1` (stereo not drawn), the “Percent Effect” value was -25.56%.
For `O=CO.c1cc2nccc(CC3CCCN(Cc4c[nH]cn4)CC3)c2cn1` (stereo not drawn), the “Percent Effect” value is reported as -8.502%.
As to `CC(C)c1cc(=O)[nH]c(C(C)(C)N)n1.Cl`, the “Percent Effect” value is -1.854%.
For `COCCNC(=O)[C@H]1CN(Cc2sccc2C)C[C@H]2OCC[C@@H]12.O=C(O)C(F)(F)F`, the “Percent Effect” value worked out at -45.09%.
As for `CC(Cn1cccn1)NCc1csc(-c2ncccn2)n1` (stereo not drawn), the “Percent Effect” value came out at -0.311%.
As for `Cc1nccn1CCCn1cncc1-c1ccc2c(c1)CC(C)N2C.Cl` (stereo not drawn), the “Percent Effect” value came out at 48.58%.
In the case of `Cc1cc(C(=O)NCc2ccco2)nn1C`, the “Percent Effect” value was 12.62%.
For `CC(=O)N1CCCC1c1nnn2cc(Nc3ccccc3)ccc12.O=C(O)C(F)(F)F` (stereo not drawn), the “Percent Effect” value was 86.99%.
Take `CNc1oc(-c2ccc(S(=O)(=O)N(C)C)o2)nc1C#N`: the “Percent Effect” value worked out at -18.56%.
Regarding `CCN1CCC2(CCN(c3ncccn3)CC2)C1=O.O=C(O)C(F)(F)F`, the “Percent Effect” value is -1.865%.
Under `CN(Cc1cn2c(n1)CN(CC1CC1)CC2)Cc1ccco1.O=C(O)C(F)(F)F.O=C(O)C(F)(F)F` stands 9.036%; under `CCN(CC(=O)NC(C)C)C(=O)c1ccc(-c2ccsc2)nc1C`, -31.64%; under `COc1ccc(CN2C[C@@H]3OCCN(CCN4CCCC4)[C@@H]3C2)cc1.O=C(O)C(F)(F)F.O=C(O)C(F)(F)F.O=C(O)C(F)(F)F`, -18.96%.
With `CNC(=O)c1cccc(C2CNCCN2C(=O)c2cccc(F)c2)c1.Cl` (stereo not drawn), the “Percent Effect” value is recorded as -24.93%.
For the compound `CCCc1noc(CCC(=O)NC(C)c2nnc3n2CCCCC3)n1` (stereo not drawn), the “Percent Effect” value is -4.52%.
Under `COC1CCN(C(=O)CC2CCCC2)CC(=O)N(C)c2ccccc21` (stereo not drawn) stands 27.7%.
Regarding `CCc1nc(N2CCCC(CCCOC)C2)c2cnn(C)c2n1` (stereo not drawn), the “Percent Effect” value was -4.574%.
Take `CN(Cc1ccc(-n2cccn2)cc1)C[C@@H]1CCCN2CCCC[C@H]12`: the “Percent Effect” value is given as -24.54%.
Under `Cc1cnc(NC(=O)c2csc(NCC(C)C)n2)s1` stands 103.8%.
With `Cc1ccc(CN2CCn3c(CN4CCN(C)CC4)cnc3C2C)s1.O=C(O)C(F)(F)F.O=C(O)C(F)(F)F.O=C(O)C(F)(F)F` (stereo not drawn), the “Percent Effect” value is -29.44%.
As to `Cn1ccnc1CN1CCCCC1c1nc(-c2ccccc2)no1` (stereo not drawn), the “Percent Effect” value came to 51.73%.
Under `COc1cc(CN(CCCN(C)C)Cc2ccccn2)cc2c1OCO2.O=C(O)CC(O)(CC(=O)O)C(=O)O` stands -27.2%.
As for `CC(C)COc1ccccc1C(N)CC(C)C` (stereo not drawn), the “Percent Effect” value worked out at -26.57%.
Regarding `CN(C)[C@@H]1CN(C(=O)Cc2ccc(F)cc2)[C@@H]2CCCO[C@H]12.O=C(O)C(F)(F)F`, the “Percent Effect” value was -22.98%.
Turning to `CCN(CC)c1nc(Nc2cccc(C(C)O)c2)nc2ccccc12` (stereo not drawn), the “Percent Effect” value was determined as 99.47%.
For the compound `CCc1ccccc1-n1cc(O)c(C(=O)N2CCCCC2)n1`, the “Percent Effect” value came out at 56%.
In the case of `Cl.O=C(Nc1nc2c(s1)CNCC2)NC1CCCC1`, the “Percent Effect” value amounted to 102.9%.
As to `Cc1noc(C)c1CN1C(=O)[C@H]2CC[C@@H]1CN(C(=O)c1cscn1)C2`, the “Percent Effect” value is 9.12%.
As for `Cc1ccc2c(c1)C(NC(=O)N(C)C)CC21CCN(CC2CC2)CC1.O=C(O)C(F)(F)F` (stereo not drawn), the “Percent Effect” value is -3.475%.
`O=C(Cc1ccccc1)N1CCCC2(COCCN(CC3CC3)C2)C1.O=C(O)C(F)(F)F` (stereo not drawn): the “Percent Effect” value is on record as -3.666%.
Regarding `O=C(O)C(F)(F)F.O=C(c1cscn1)N1CCC2(CCN(Cc3cccs3)CC2)C1`, the “Percent Effect” value is recorded as 3.711%.
Under `Cc1cccnc1CN(C)C(C(=O)O)c1ccc(-n2cccn2)cc1` (stereo not drawn) stands 85.61%; under `O=C(O)C(F)(F)F.O=C(O)C(F)(F)F.O=C1[C@@H]2CCN(Cc3ccoc3)C[C@@H]2OCCN1Cc1cccnc1`, -189.5%.
For `CC(C)CN1CCC(N2CCC(C(=O)N(C)C)CC2)CC1.O=C(O)C(F)(F)F.O=C(O)C(F)(F)F` the value was 9.102%; for `CN(C(=O)C1CCOCC1)[C@@H]1CCC[C@@H](N2CCCC2)[C@@H]1O`, 60.86%.
For `CO[C@H]1CN(CC2CC2)[C@@H]2CCCO[C@H]12.O=C(O)C(F)(F)F` the value was 13.63%.
For the compound `Br.O=C(O)c1csc(NCCc2ccccc2)n1`, the “Percent Effect” value stood at 78.91%.
For `CC(=O)N1C[C@@H]2CN(Cc3cccnc3)CCO[C@@H]2C1.O=C(O)C(F)(F)F.O=C(O)C(F)(F)F` the value was -47.04%.
Take `CC1CCCCN1c1nc2c(c(=O)[nH]1)CCN(Cc1ccccn1)C2` (stereo not drawn): the “Percent Effect” value was -29.02%.
`Cn1c(C2CC2)nc2c1CCN(Cc1nc(-c3ccsc3)no1)C2`: the “Percent Effect” value stood at 13.01%.
For `Cc1nc(-c2ccc(CNS(=O)(=O)N(C)C)cc2)ccc1C(N)=O` the value was 10.37%.
Turning to `Cc1cc(C)n(-c2cncc(NCCC(=O)NC(C)C)n2)n1`, the “Percent Effect” value is -1.343%.
For `CC1c2ncc(Cn3cccn3)n2CCN1Cc1cccnc1.O=C(O)C(F)(F)F.O=C(O)C(F)(F)F` (stereo not drawn) the value was -18.15%; for `CCOCC(=O)N1CCC2(CC1)CC(c1ccccc1)CO2` (stereo not drawn), 16.4%.
Under `CC1(c2ccccc2)CCCN(Cc2cncn2C2CC2)C1` (stereo not drawn) stands 105.6%.
Take `COCCN1CCc2c(c(COc3cccnc3)nn2C)C1.O=C(O)C(F)(F)F.O=C(O)C(F)(F)F`: the “Percent Effect” value is 5.842%.
As to `O[C@@H]1CN(c2nc3ccccc3s2)CC[C@H]1c1ccc2c(c1)OCO2`, the “Percent Effect” value is given as -12.43%.
On to `Cc1cnn(CC2CN(Cc3nc(-c4ccoc4)no3)CCO2)c1` (stereo not drawn), for which the “Percent Effect” value is reported as 8.998%.
In the case of `N#Cc1ncn(CC(=O)Cc2c(F)cccc2Cl)n1`, the “Percent Effect” value is 85.52%.
Under `CC(C)Nc1cc(N2CCC(n3cc(C4CC4)nn3)CC2)ncn1` stands -24.54%.
Regarding `Cc1cc2nc(C(C)C)cc(NCCc3ccncc3)n2n1`, the “Percent Effect” value is 5.483%.
As for `Cc1nc(C)n(CC2CCCN2Cc2nc3ccccc3nc2C)n1` (stereo not drawn), the “Percent Effect” value is on record as -3.804%.
For `CN(Cc1nc2ccccc2c(=O)[nH]1)C[C@@H]1CCCN2CCCC[C@H]12` the value was 44.63%; for `CCc1cc(NC2CCOCC2)n2nc(C)c(C)c2n1`, -7.332%.
Turning to `CC(=O)N1[C@H](CN(C)C)C[C@@H]2CN(C(=O)c3cncc(C)c3)CC[C@@H]21.O=C(O)C(F)(F)F.O=C(O)C(F)(F)F`, the “Percent Effect” value is reported as -6.193%.
For `O=C(O)C(F)(F)F.O=C1CCCN1Cc1nnc2n1CCN(Cc1ccco1)CC2` the value was 8.62%; for `COCC1c2nnn(CC3CC3)c2CCN1C(=O)c1ccnnc1` (stereo not drawn), -6.272%.
Regarding `CC(C)CCNc1nc(C(=O)NC2CC2)cs1`, the “Percent Effect” value is reported as 15.23%.
Consider `O=C(NCCn1ccnc1)c1cccc(Br)c1`, for which the “Percent Effect” value was 24.48%.
